Measurements from publication PMC7819943, “Rice protein-binding microarrays: a tool to detect cis-acting elements near promoter regions in rice”.
Whole data set: some 39,000 sequences, median “fluorescence intensity (a.u.)” near 4,300, cut for the highest 2% near 39,000. This excerpt belongs to a sample that is enriched for the highest values.

target: T1, OsSMF1 (Oryza sativa, UniProt Q6ZLB0 1-436); test: protein-binding microarray (RPBM); PBS, 2% BSA, 51.3 ng/ul salmon testes DNA, 50 uM zinc acetate, 200 nM TF, 25 C, 1 h; high values mean tight binding; settings: protein: recombinant; tags: N-terminal polyhistidine and DsRed monomer fusion (pET32a); chain copies: 2; label: CyDye5-dUTP incorporated in the synthesized complementary strand; 3' TTTTT single-stranded linker to array surface; dsDNA, one strand shown
T1 sequence: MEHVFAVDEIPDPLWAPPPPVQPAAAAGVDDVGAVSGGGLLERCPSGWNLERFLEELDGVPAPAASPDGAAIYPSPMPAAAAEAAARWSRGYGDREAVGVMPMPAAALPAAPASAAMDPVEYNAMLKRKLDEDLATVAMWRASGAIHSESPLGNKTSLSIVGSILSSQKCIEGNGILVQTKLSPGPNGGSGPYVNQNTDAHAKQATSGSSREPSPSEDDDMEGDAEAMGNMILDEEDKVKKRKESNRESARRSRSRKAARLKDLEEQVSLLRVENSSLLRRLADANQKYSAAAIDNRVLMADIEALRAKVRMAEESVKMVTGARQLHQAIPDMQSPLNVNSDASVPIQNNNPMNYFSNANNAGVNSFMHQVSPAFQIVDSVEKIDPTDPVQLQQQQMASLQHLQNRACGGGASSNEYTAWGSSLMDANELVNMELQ
Procedure, shortened: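 Polyhistidine-tagged DsRed fusions of transcription factors, joined at the N-terminus, were expressed in E. coli BL21-CodonPlus and isolated on Ni–NTA. They were incubated at 200 nM for 1 h at 25 °C on a custom Agilent array, double-stranded and BSA-blocked, in PBS with 2% BSA, salmon testes DNA and 50 µM zinc acetate. The binding signal is per-feature fluorescence intensity (arbitrary units) read on an Axon 4000B scanner after washing.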

Sequence | binding signal
CCCAGCACCCTACTACACCAACATACTCCTACGTGGAGCACGGAGTCACCTAGTGCAG | 6040 fluorescence intensity (a.u.)
TTTACATGTGTAGATCTAATGATGTGTTAATGCTAGTATACGGAGTCACCTAGTGCAG | 4500 fluorescence intensity (a.u.)
CTTCTTCGGGCCTTCTTTCAGAACTTTGGGTGGGCCTCACCGGAGTCACCTAGTGCAG | 64300 fluorescence intensity (a.u.)
GGCGGCAGCGACGGCGGAGGCGAGGGAGGGGAGGCGGCGGCGGAGTCACCTAGTGCAG | 3930 fluorescence intensity (a.u.)
AAAGTAGTTTCTGCACGTAAATCGGACGCTGACGTCAGCGCGGAGTCACCTAGTGCAG | 36600 fluorescence intensity (a.u.)
CCTCGTCGCCGCGTCACGGCGTCAGCTCGCCGCTCTAGGGCGGAGTCACCTAGTGCAG | 4820 fluorescence intensity (a.u.)
CCCACCACACACCCGGCCCCACATGTCATCCACCCATCCACGGAGTCACCTAGTGCAG | 4500 fluorescence intensity (a.u.)
TTGGAGTCCGTGCTGCAGCTGGCTACAGATCTGTAGCCCGCGGAGTCACCTAGTGCAG | 37600 fluorescence intensity (a.u.)
ACCATCCGAGCTGTCAAGATCCGACGTGGGTTGTGAAGGCCGGAGTCACCTAGTGCAG | 8700 fluorescence intensity (a.u.)
GCAGAGGAACCTTGGTAGTAGTATTTGGTTTCTCAGAAGTCGGAGTCACCTAGTGCAG | 52600 fluorescence intensity (a.u.)
AGACCCAAGTCACTCTCTCCGCTCCAGTCTCCACTCTCCACGGAGTCACCTAGTGCAG | 23100 fluorescence intensity (a.u.)
CCTTCCACATATGCTCATTCGAAAGTAACAAATTCACTCGCGGAGTCACCTAGTGCAG | 3190 fluorescence intensity (a.u.)
ACCAAAGTTGGTACAAGTGTATAATCAGAATGGGAGAGCGCGGAGTCACCTAGTGCAG | 21600 fluorescence intensity (a.u.)
CATTCCCCTCTCCCCAATTTACCATACACACATGGATGTACGGAGTCACCTAGTGCAG | 3640 fluorescence intensity (a.u.)
GAGTTGTGACTGTGAGGCACACCAATGGCGGCCCATGGATCGGAGTCACCTAGTGCAG | 3740 fluorescence intensity (a.u.)
CTTTGCCACGGCGGTCTCTCGTCCTCTTCCTCCTCTCCGCCGGAGTCACCTAGTGCAG | 4190 fluorescence intensity (a.u.)
CTGCCCAACAAAGTCCAGAAACTTCACGACATTCAATTGCCGGAGTCACCTAGTGCAG | 22600 fluorescence intensity (a.u.)
TGCACACCCAGGTTGAAGACGACAATGACGAGCTCGGGCGCGGAGTCACCTAGTGCAG | 3330 fluorescence intensity (a.u.)
CCAACCATGCTTCGCAGTTGTCACAGAACGTCAACAGTGCCGGAGTCACCTAGTGCAG | 3460 fluorescence intensity (a.u.)
ACAAAGGAGAAGAAGCCATGATGTGGAGTTGGCCGGTGGCCGGAGTCACCTAGTGCAG | 3800 fluorescence intensity (a.u.)
CGTCGAACCGGCGGCGGCCCGCGCCACCCACCCTACCCGCCGGAGTCACCTAGTGCAG | 49100 fluorescence intensity (a.u.)

Sequence | binding signal
AATAAGTAAGGTGGTTTTAAAATTTGGGGAGAGCTAACAGCGGAGTCACCTAGTGCAG | 39100 fluorescence intensity (a.u.)
CCAGATATCTTTTACTAAAGGATGGAAATGAGGCGTAATTCGGAGTCACCTAGTGCAG | 29100 fluorescence intensity (a.u.)
TGCTGTCGATGTGCTTATCTTTCGATTTATTCCTCTCATCCGGAGTCACCTAGTGCAG | 3200 fluorescence intensity (a.u.)
TGGGAGCGCTGGGGCTGGCCATCTCTCCTTGCCTGCTGTGCGGAGTCACCTAGTGCAG | 29400 fluorescence intensity (a.u.)
GCCCACGCTCACCGACTCCATCGACGTCACGCTCACCGCCCGGAGTCACCTAGTGCAG | 5090 fluorescence intensity (a.u.)
GATTTGCTTACATGAATAAGGTTGATTTGCATCGGCAAGACGGAGTCACCTAGTGCAG | 4000 fluorescence intensity (a.u.)
GTCCTCATCCTAGGTAAAATAACCACGTCATCTCACAGGTCGGAGTCACCTAGTGCAG | 20700 fluorescence intensity (a.u.)
TGTTTACGTCCAACGTTTAACCGCTCGTCTTATTTGAAATCGGAGTCACCTAGTGCAG | 21000 fluorescence intensity (a.u.)
GCGGCTTCTCGCCGGCGGCGACCACCACCCGTCACCCACCCGGAGTCACCTAGTGCAG | 3380 fluorescence intensity (a.u.)
ATCATCTAGTTAAGACTGTTTGTATGCAACTATGCATGTACGGAGTCACCTAGTGCAG | 31400 fluorescence intensity (a.u.)
ACTTTTCCGTCACATCGTTTTAATTTCTTTAAACTTTTAACGGAGTCACCTAGTGCAG | 4680 fluorescence intensity (a.u.)
GCGGGGTTGGAGGAGGAGGAGGTGGTGGTGGTGGTGGTGGCGGAGTCACCTAGTGCAG | 4860 fluorescence intensity (a.u.)
ACGAATTTATTAAGCCTAATTAATCCGTTATTAGCAAATGCGGAGTCACCTAGTGCAG | 6210 fluorescence intensity (a.u.)
TTCTACTATGTCATTCTAGTACTATATAAAACTACTATGCCGGAGTCACCTAGTGCAG | 3690 fluorescence intensity (a.u.)
TTACAGGTGTTGTCATTTTATGTGACCGGTCAGACCGGGCCGGAGTCACCTAGTGCAG | 4510 fluorescence intensity (a.u.)
AATCCATAATTAGAGAATGTTTACTGTAGCATCACATAGGCGGAGTCACCTAGTGCAG | 3290 fluorescence intensity (a.u.)
ATAGGAAGGGAAGCAACGGAGGAGGAGATCGGCTGGTGGTCGGAGTCACCTAGTGCAG | 7740 fluorescence intensity (a.u.)
TCTTACAGCGCGCGTGTTCGTTCGAACGATTCTCTTCTTCCGGAGTCACCTAGTGCAG | 51900 fluorescence intensity (a.u.)
TTGTTCTGTCGATCCATCGGTATCCTGGTCAATTGGCAAGCGGAGTCACCTAGTGCAG | 3160 fluorescence intensity (a.u.)
CTAAAACAGGCGAGTAGGATATACTACCTTCAATTATATTCGGAGTCACCTAGTGCAG | 40600 fluorescence intensity (a.u.)
GGGAACATTGTGTGCCAAAATTGACTCACGAATATACAAGCGGAGTCACCTAGTGCAG | 3340 fluorescence intensity (a.u.)
